Measured values published in PubChem BioAssay (Tox21).
Inconclusive results are not listed. Activity calls are given as the source filed them. Unless noted, the call rests on the fitted dose curve; in most records, active means well fitted curve in the direction sought with a large enough effect in the repeat runs; inconclusive means weak or mixed curves; inactive means no such curve, though single readings can be large; an effect the other way counts as inactive or inconclusive.

Tests used:
[1] = qHTS assay for small molecule agonists of the p53 signaling pathway (AID 651631; calls by dose curve; further: nearly all actives have a fitted effect of over 15% in size; further: potency means the concentration at half of the fitted maximal effect)
How it was run: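 Read-out is beta-lactamase FRET fluorescence measured 2 h after substrate addition at room temperature, in HCT-116 cells with a p53 response element-driven reporter exposed to compounds for 16 h at 37 °C.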

[2] = qHTS assay for small molecule agonists of the p53 signaling pathway - cell viability (AID 651633; calls by dose curve; further: nearly all actives have a fitted effect of over 30% in size; further: potency means the concentration at half of the fitted maximal effect)
How it was run: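 Viability counter-read: CellTiter-Glo luminescence (30 min, room temperature) in the same p53RE-bla plates. These plates had been exposed to compounds for 16 h at 37 C.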

[3] = qHTS assay for small molecules that induce genotoxicity in human embryonic kidney cells expressing luciferase-tagged ATAD5 - cell viability (AID 651634; calls by dose curve; further: nearly all actives have a fitted effect of over 25% in size; further: potency means the concentration at half of the fitted maximal effect)
How it was run: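 HEK293T ATAD5-luc cells, 2,000/well; compound 15.5 hr, 37C/5% CO2; CellTiter-Fluor 30 min, 37C; fluorescence read.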

[4] = qHTS assay for small molecule disruptors of the mitochondrial membrane potential (AID 720635); further: potency means the concentration at half of the fitted maximal effect
How it was run: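 Mitochondrial membrane potential tracked with Mito-MPS dye, red aggregates (ex 540/em 590 nm) against green monomers (ex 490/em 535 nm). Compound treatment 1 hr at 37C, dye 30 min in HepG2.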

[5] = qHTS assay to test for compound auto fluorescence at 590 nm (red) in HepG2 cells (AID 720674)
How it was run: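 1 hr compound incubation on HepG2 cells, 37 C, 5% CO2; plate read ex 540 nm / em 590 nm; intensities reported as Rose Bengal sodium equivalents.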

[6] = qHTS assay to test for compound auto fluorescence at 535 nm (green) in HepG2 cells (AID 720675)
[7] = qHTS assay to test for compound auto fluorescence at 460 nm (blue) in HEK293 cells (AID 720678)
How it was run: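 HEK293, 2,000 cells/well, 10% dialyzed FBS; attach 4-5 hr 37C; pin compound or DMSO; o/n 37C/5% CO2; fluorescence 405/460 nm; triamterene-equivalent units.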

[8] = qHTS assay to test for compound auto fluorescence at 590 nm (red) in HEK293 cells (AID 720679)
How it was run: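 Intensity at 540nm excitation and 590nm emission is reported as Rose Bengal sodium-equivalent autofluorescence. Measurements followed overnight exposure (37C, 5% CO2) of HEK293 cells, 2,000 per well, to 23 nL compound.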

[9] = qHTS assay to test for compound auto fluorescence at 535 nm (green) in HEK293 cells (AID 720680)
[10] = qHTS assay to test for compound auto fluorescence at 460 nm (blue) in HEK293 cell free culture (AID 720681)
How it was run: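 Blue fluorescence (Ex 405/Em 460 nm, triamterene-equivalent) was read immediately after pin transfer of compound or DMSO into medium (DMEM, 10% FBS) without cells.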

[11] = qHTS assay to test for compound auto fluorescence at 535 nm (green) in HEK293 cell free culture (AID 720682)
How it was run: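 Fluorescein serves as the green reference fluorophore; each compound's intrinsic emission at 535 nm (excitation 485 nm) is reported as an equivalent amount of that dye, measured in serum-containing DMEM without cells.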

[12] = qHTS assay to test for compound auto fluorescence at 590 nm (red) in HEK293 cell free culture (AID 720683)
How it was run: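 Red-channel autofluorescence of compounds in culture medium (DMEM, 10% FBS), no cells, measured at 540/590 nm. Rose Bengal sodium is the reference fluorophore for equivalence.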

[13] = qHTS assay to test for compound auto fluorescence at 590 nm (red) in HepG2 cell free culture (AID 720684)
How it was run: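 No cells present: MEM + 10% FBS only. Compound pinned in, red label read (540/590 nm). Activity = fluorescence equivalent to Rose Bengal sodium.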

[14] = qHTS assay to test for compound auto fluorescence at 460 nm (blue) in HepG2 cell free culture (AID 720685)
How it was run: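 Cell-free plates of MEM plus 10% FBS received 23 nL compound or DMSO vehicle; blue-channel (405/460 nm) intensity scored against triamterene as reference fluorophore.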

[15] = qHTS assay to test for compound auto fluorescence at 535 nm (green) in HepG2 cell free culture (AID 720686)
[16] = qHTS assay to test for compound auto fluorescence at 460 nm (blue) in HepG2 cells (AID 720687)
How it was run: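 Blue-channel autofluorescence (Ex/Em 405/460 nm, triamterene-equivalent) was measured after 1 hr compound exposure at 37 C, 5% CO2. Cells were HepG2, plated overnight at 37 C in MEM plus 10% FBS.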

[17] = target: Glucocorticoid receptor (Homo sapiens) (UniProt P04150); test: qHTS assay to identify small molecule agonists of the glucocorticoid receptor (GR) signaling pathway (AID 720691; active means well fitted activation curve with a large enough effect in the signal ratio in the repeat runs, not every such curve was filed as active; the % refers to the signal ratio)
Glucocorticoid receptor (Homo sapiens), sequence (P04150 whole entry, looked up): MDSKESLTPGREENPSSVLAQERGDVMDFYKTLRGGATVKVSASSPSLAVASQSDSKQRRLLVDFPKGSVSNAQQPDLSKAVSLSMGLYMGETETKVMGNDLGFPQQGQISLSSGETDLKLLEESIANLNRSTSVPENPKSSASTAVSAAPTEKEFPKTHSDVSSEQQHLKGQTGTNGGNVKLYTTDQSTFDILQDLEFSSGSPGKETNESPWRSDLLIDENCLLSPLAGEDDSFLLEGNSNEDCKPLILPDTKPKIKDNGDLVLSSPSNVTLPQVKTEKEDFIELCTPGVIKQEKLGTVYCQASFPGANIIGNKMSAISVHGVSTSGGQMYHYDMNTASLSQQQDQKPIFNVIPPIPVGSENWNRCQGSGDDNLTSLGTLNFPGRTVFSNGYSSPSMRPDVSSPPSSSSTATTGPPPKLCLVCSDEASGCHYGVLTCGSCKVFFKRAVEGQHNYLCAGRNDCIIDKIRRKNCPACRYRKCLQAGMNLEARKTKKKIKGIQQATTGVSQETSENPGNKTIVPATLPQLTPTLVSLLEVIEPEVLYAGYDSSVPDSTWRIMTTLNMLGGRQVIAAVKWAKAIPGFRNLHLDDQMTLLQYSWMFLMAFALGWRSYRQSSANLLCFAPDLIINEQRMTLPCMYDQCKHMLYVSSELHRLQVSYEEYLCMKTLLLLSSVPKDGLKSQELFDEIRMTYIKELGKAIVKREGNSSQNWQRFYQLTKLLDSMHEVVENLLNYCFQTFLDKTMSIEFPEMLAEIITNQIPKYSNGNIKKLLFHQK
How it was run: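 HeLa GR-bla reporter line; cells pre-incubated 4 h, compound in DMSO 18 h at 37 C; LiveBLAzer B/G FRET substrate 2 h RT; fluorescence intensity read-out.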

[18] = target: Glucocorticoid receptor (Homo sapiens) (UniProt P04150); test: qHTS assay to identify small molecule antagonists of the glucocorticoid receptor (GR) signaling pathway (AID 720692; active means well fitted inhibition curve with a large enough effect in the signal ratio in the repeat runs, not every such curve was filed as active; the % refers to the signal ratio; further: potency means the concentration at half of the fitted maximal effect)
How it was run: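 Read-out: beta-lactamase FRET substrate fluorescence, 2 h at room temperature, in HeLa cells stably carrying a GRE-driven bla reporter. Compounds were co-incubated with 5 nM dexamethasone agonist (final) for 18 h at 37 C.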

[19] = qHTS assay for small molecule disruptors of the mitochondrial membrane potential - cell viability (AID 720634; calls by dose curve;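 further: human HepG2 liver cancer cells; series mostly up to about 83 µM; nearly all actives have a fitted effect of over 20% in size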)
How it was run: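 Luminescence from CellTiter-Glo (ATP content) gave viability in HepG2 cells, read in the same wells as the MMP dye assay after 1 hr compound exposure at 37 C.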

[20] = qHTS assay for small molecules that induce genotoxicity in human embryonic kidney cells expressing luciferase-tagged ATAD5 (AID 651632); further: nearly all actives have a fitted effect of over 15% in size
How it was run: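 Luminescence read-out: after 16 hr compound exposure at 37C, ATAD5-luciferase HEK293T cells received Amplite, 30 min RT, then CCD imaging. A rise in signal marks genotoxic stress.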

Measured: Potency

O=C1OC(=O)C2CC=CCC12 (stereo not given)
not listed: [19] | [20]
inactive: all other assays above

O=C1c2ccccc2C(=O)C1c1ccc2cc(S(=O)(=O)O)cc(S(=O)(=O)O)c2n1
active: [3] 52.5 µM
not listed: [4] | [14] | [17] | [18] | [19] | [20]
inactive: all other assays above

C=CC(C)(O)CC/C=C(/C)CCC=C(C)C (stereo not given)
not listed: [6] | [20]
inactive: all other assays above

CC1(COc2ccc(CC3SC(=O)NC3=O)cc2)CCCCC1 (stereo not given)
active: [1] 33.5 µM | [2] 26.6 µM | [4] 6.68 µM
not listed: [3] | [17] | [18] | [19] | [20]
inactive: all other assays above

Cc1c(Cl)cccc1[N+](=O)[O-]
not listed: [4] | [17] | [20]
inactive: all other assays above

C=C[Si](OCC)(OCC)OCC
not listed: [4] | [6] | [16] | [19] | [20]
inactive: all other assays above

CCCOC(C)=O
not listed: [2] | [4] | [10] | [16]
inactive: all other assays above

Cc1ccc2ccccc2c1[N+](=O)[O-]
not listed: [3] | [18] | [20]
inactive: all other assays above

Cc1cc(SC2=C(O)C[C@@](CCc3ccc(N)cc3)(C(C)C)OC2=O)c(C(C)(C)C)cc1CO
active: [18] 54.9 µM
not listed: [4] | [17] | [20]
inactive: all other assays above

CC(=O)Nc1ccccc1O
not listed: [4] | [17] | [18] | [19] | [20]
inactive: all other assays above

Cc1cc(C)c(C)c(O)c1
not listed: [4] | [10] | [17] | [18] | [20]
inactive: all other assays above

N#CCCCC(C#N)CCC#N (stereo not given)
not listed: [10] | [12] | [17] | [18] | [20]
inactive: all other assays above

CCCC(=O)OCc1ccccc1
not listed: [4] | [7] | [17] | [18] | [20]
inactive: all other assays above

CC1(C)C(=O)NC(=O)N1CO
not listed: [20]
inactive: all other assays above

C/C(=C\C(C)CC(C)CC(C)C)C1CC(=O)OC1=O (stereo not given)
active: [18] 24.6 µM
not listed: [7] | [19] | [20]
inactive: all other assays above

Nc1ccc(-c2ccc(F)cc2)cc1
not listed: [4] | [16] | [17] | [18] | [20]
inactive: all other assays above

CCc1cnc(C(=O)O)c(C(=O)O)c1
not listed: [17] | [18] | [20]
inactive: all other assays above

Cc1ccc(NC(=O)c2ccc(CN3CCN(C)CC3)cc2)cc1Nc1nccc(-c2cccnc2)n1
active: [4] 2.11 µM
not listed: [3] | [16] | [17] | [18]
inactive: all other assays above

FC1(F)C(F)(F)C(F)(F)C2(F)C(F)(C1(F)F)C(F)(F)C(F)(F)C1(F)C(F)(F)C(F)(F)C(F)(F)C(F)(F)C12F (stereo not given)
not listed: [4] | [17] | [18] | [19] | [20]
inactive: all other assays above

CCOc1cc(OCC)c(C(C)=O)cc1OCC
not listed: [3] | [4] | [6] | [18]
inactive: all other assays above

O=C(Nc1ccc2c(c1)Cc1ccccc1-2)C(F)(F)F
active: [4] 17.2 µM
not listed: [2] | [12] | [19]
inactive: all other assays above

Oc1ccc(CCNCCCCCCNCCc2ccccc2)cc1O
not listed: [4] | [17] | [18] | [20]
inactive: all other assays above

CC(C)C/C=C(\C=O)c1ccccc1
not listed: [4] | [6] | [12] | [17] | [18] | [20]
inactive: all other assays above

CC(=O)c1cccnc1
not listed: [12] | [19] | [20]
inactive: all other assays above

O=Cc1ccc([N+](=O)[O-])cc1
not listed: [20]
inactive: all other assays above

C/C(=C(\CCO)SS/C(CCO)=C(\C)N(C=O)Cc1cnc(C)nc1N)N(C=O)Cc1cnc(C)nc1N
not listed: [6] | [7] | [20]
inactive: all other assays above

C1CCN(CN2CCCCC2)CC1
not listed: [16] | [18] | [20]
inactive: all other assays above

Cc1ccc(S(=O)(=O)NC(=O)NC2CCCC2)cc1
not listed: [14] | [20]
inactive: all other assays above

O=[N+]([O-])c1ccc(Cl)cc1Cl
not listed: [1]
inactive: all other assays above

CCC1=C(C)CN(C(=O)NCCc2ccc(S(=O)(=O)NC(=O)NC3CCC(C)CC3)cc2)C1=O (stereo not given)
not listed: [1] | [4] | [17]
inactive: all other assays above

CC(Cc1ccccc1)(NC(=O)CN)c1ccccc1 (stereo not given)
not listed: [1] | [4] | [18]
inactive: all other assays above
